Assay results published in PubChem BioAssay (NCI).
This is part of a sample that, as a whole, favours compounds with a hit. Of some 83,000 tested, about 20% had one in any assay.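 Step 1: grow cells in 96-well plates. Step 2: add test compound at a single concentration. Step 3: incubate 48 h. Step 4: record percent growth.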 Values without a mark were called inactive. The source made the active and inactive calls. Rule for the calls: active = growth percent below 10; inactive = the rest.

Legend:
Test in all cases: NCI-60 one-dose screen, 48 h (100 = growth as untreated, 0 = no growth, -100 = all killed)
Details in all cases: 10 µM unless noted
[1] = system: SK-MEL-2 melanoma
[2] = system: EKVX NSCLC
[3] = system: SN12C renal
[4] = system: UO-31 renal
[5] = system: TK-10 renal
[6] = system: ACHN renal
[7] = system: CAKI-1 renal
[8] = system: A498 renal
[9] = system: CCRF-CEM leukemia
[10] = system: MOLT-4 leukemia
[11] = system: RPMI-8226 leukemia
[12] = system: OVCAR-8 ovarian
[13] = system: OVCAR-5 ovarian
[14] = system: OVCAR-4 ovarian
[15] = system: SK-OV-3 ovarian
[16] = system: IGROV1 ovarian
[17] = system: OVCAR-3 ovarian
[18] = system: HS 578T breast
[19] = system: NCI/ADR-RES ovarian

Compound	growth [1]	growth [2]	growth [3]	growth [4]	growth [5]	growth [6]	growth [7]	growth [8]	growth [9]	growth [10]	growth [11]	growth [12]	growth [13]	growth [14]	growth [15]	growth [16]	growth [17]	growth [18]	growth [19]
COC(=O)c1ccc2nc(-c3cc4ccccc4n3C)n(CCCCOc3cc4c(cc3OC)C(=O)N3CCC[C@H]3C=N4)c2c1	-40.3% (active)	10.8%	3.64% (active)	-57.3% (active)	-17.7% (active)	-5.96% (active)	-20.7% (active)	-60.3% (active)	-35.1% (active)	3.44% (active)	-32.9% (active)	16.5%	-1.18% (active)	-24% (active)	30.1%	-68.2% (active)	-40.2% (active)	-62.5% (active)	29.5%
Cc1ccc(-c2csc3nc(C)c(CCCl)c(=O)n23)cc1	94.5%	76.8%	101%	70.4%	113%	99%	88%	104%	104%	85.6%	83.8%	103%	107%	–	105%	78.8%	99.4%	83%	105%
OC1CC2c3ccccc3C1c1ccccc12 (stereo not given)	117%	108%	106%	95.7%	96.9%	111%	94.5%	125%	104%	106%	104%	106%	113%	100%	112%	–	112%	104%	110%
C/C(=C\c1csc(C)n1)[C@@H]1C[C@@H]2O[C@]2(C)CCC[C@H](C)[C@H](O)[C@@H](C)C(=O)C(C)(C)[C@@H](O)CC(=O)N1	-46.7% (active)	-25.6% (active)	-81.1% (active)	-85.7% (active)	-68% (active)	-100% (active)	-88.4% (active)	-28.7% (active)	-80.7% (active)	-27.5% (active)	-45.3% (active)	-74% (active)	-6.81% (active)	14.8%	-8.54% (active)	-85.5% (active)	-100% (active)	-61.7% (active)	-70.2% (active)
COc1ccc(C(=O)N2CCN(C(=O)c3cc(OC)c(OC)c(OC)c3)CC2)cc1OCCCCOc1cc2c(cc1OC)C(=O)N1CCC[C@H]1C=N2	31.9%	113%	97.9%	32.7%	157%	105%	81.4%	95.5%	86.4%	108%	90.3%	209%	111%	112%	108%	-18.9% (active)	105%	-24.2% (active)	110%
CCN(CC)CCCNc1nc(C)cc(Nc2ccc3nc(C)cc(N)c3c2)n1	36.1%	96.2%	94.7%	89.7%	88%	101%	95.6%	125%	99.4%	112%	102%	106%	102%	116%	89.9%	97.8%	106%	109%	101%
NC(N)=NC(N)=Nc1ccccc1-c1ccccc1	109%	111%	105%	99.3%	108%	106%	89.8%	113%	113%	98.6%	112%	113%	110%	110%	123%	110%	117%	–	117%
Cc1ccc2c(c1)ncn2-c1ncnc2c1CC(C)c1ccccc1N2C (stereo not given)	32.7%	40.8%	21.2%	26.9%	8.21% (active)	20.2%	19.6%	-11.7% (active)	13.3%	12%	-9.63% (active)	8.64% (active)	54.8%	46.5%	29.6%	16.3%	9.32% (active)	–	17.1%
CCCS(=O)(=O)c1nc(NC2CC2)cc(-c2ccc3c(ccn3C3CC(C)(C)NC(C)(C)C3)c2)n1	54.5%	22.6%	-77.9% (active)	-66.1% (active)	-56% (active)	-90.3% (active)	85.1%	108%	-13.7% (active)	55.9%	-32.6% (active)	-52.8% (active)	-15.2% (active)	-70.6% (active)	92.6%	-51% (active)	-89.4% (active)	-11.4% (active)	41.5%
CCO/C=N/NC(=O)c1ccncc1	102%	102%	111%	98.9%	103%	108%	100%	104%	106%	107%	108%	108%	103%	–	109%	108%	106%	105%	111%
C=C1C(=O)O[C@H]2[C@H]1CC/C(COC(=O)NCc1cc(OC)c(OC)c(OC)c1)=C\CC[C@@]1(C)O[C@@H]21	73.8%	75.8%	47.6%	70.6%	51.6%	45.5%	54.1%	109%	6.67% (active)	54.1%	43.6%	43.9%	85%	60.5%	101%	–	21.2%	71.5%	110%
COC(=O)c1ccc(C)cc1	106%	98.3%	107%	101%	-16.3% (active)	116%	97%	79.9%	101%	103%	102%	103%	110%	105%	99.6%	–	106%	99.5%	106%
Cn1c(=O)c2c(nc3n2CCN(CCc2ccc(OCCN4CCOCC4)cc2)C3)n(C)c1=O	101%	102%	104%	93.8%	104%	106%	97.5%	81.3%	105%	98%	100%	109%	103%	95.5%	118%	108%	110%	106%	112%
COC(=O)CCCCCCN=Cc1c(O)c(O)c(C(C)C)c2cc(C)c(-c3c(C)cc4c(C(C)C)c(O)c(O)c(C=NCCCCCCC(=O)OC)c4c3O)c(O)c12	24.7%	23.9%	22.8%	21.8%	12.4%	21.6%	65.4%	46.1%	16.1%	15.8%	13.2%	18.6%	21.7%	27.7%	64.8%	29.3%	21.8%	20.2%	69.1%
COc1ccc(Cl)cc1NC(N)=S	107%	105%	105%	97%	89.5%	110%	97.3%	95.9%	105%	99.7%	100%	108%	113%	94.8%	118%	–	108%	104%	105%
CCOC(=O)c1cc(/C(=N\O)c2cc(OC)c(OC)c(OC)c2)n2c(C)cccc12	21.8%	36.6%	54.3%	54%	21.2%	37.3%	36%	-1.4% (active)	22.5%	28.5%	41.5%	54.3%	73.2%	54.1%	38.4%	–	15.7%	–	–
NC(=O)c1ccc2c(c1)OCO2	114%	95.1%	108%	102%	91.7%	109%	93.5%	86.8%	102%	105%	–	108%	113%	103%	130%	–	107%	98.7%	97%
